Consider 14 compounds from PubChem BioAssay (NCI).

Compounds without any hit were thinned out: in the full panel of roughly 83,000, 20% have a hit.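 Testing used 96-well plates and a 48-hour single-concentration exposure. Example: -40 means 40% of the starting cells died.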 Values without a mark were called inactive. Active and inactive are the calls of the source. How the source made its calls: active means growth percent below 10; inactive means the rest.

Test systems include NCI-H23 lung; NCI-H226 lung; NCI-H322M lung; HOP-62 NSCLC; NCI-H460 lung; HOP-92 NSCLC; NCI-H522 lung; 786-0 renal; COLO 205 colon; A549/ATCC NSCLC.
Holding throughout (test): NCI-60 one-dose screen, 48 h (100 = growth as untreated, 0 = no growth, -100 = all killed)
Holding throughout (conditions): 10 µM unless noted

`CCN1CCN(C(=O)[C@]23CC[C@@H](C)[C@H](C)[C@@H]2C2=CC[C@@H]4[C@@]5(C)C/C(=C/c6cccnc6)C(=O)C(C)(C)[C@@H]5CC[C@@]4(C)[C@]2(C)CC3)CC1`: the growth in the assay on NCI-H23 lung was 34.2%; with NCI-H226 lung, 47.8%; in the assay with NCI-H322M lung, 65.7%; in the assay on HOP-62 NSCLC, 44.5%; in the assay on NCI-H460 lung, 7.51% (active); in the assay on HOP-92 NSCLC, 56.9%. Moreover, the growth in the assay on NCI-H522 lung was 17.7%; in the assay on 786-0 renal, 42.4%; with COLO 205 colon, 11.5%.
`CC1(C)CC[C@]2(CO)CC[C@]3(C)[C@H](CC[C@@H]4[C@@]5(C)CCCNC(C)(C)[C@@H]5CC[C@]43C)[C@H]2[C@H]1O`: the growth was 88.1% with NCI-H23 lung; 103% in the assay with NCI-H226 lung; 93.8% in the assay on NCI-H322M lung; 98% with HOP-62 NSCLC; 11.7% with NCI-H460 lung; 83.8% with HOP-92 NSCLC. Also, the results for the growth in the assay on NCI-H522 lung, with 786-0 renal and with COLO 205 colon were 92.1%, 96.7% and 0.611% (active), respectively.
Consider `COC(=O)c1cc(Br)ccc1O`, for which the growth with NCI-H23 lung is 110%; in the assay on NCI-H226 lung, 101%; in the assay with NCI-H322M lung it was 105%; in the assay on HOP-62 NSCLC, 103%; in the assay on NCI-H460 lung it was 109%; with NCI-H522 lung, 94.8%. Moreover, the growth is 99.9% in the assay on A549/ATCC NSCLC, 96.7% in the assay with 786-0 renal and 112% with COLO 205 colon.
Consider `CC1CCN(C(=O)CCCl)c2ccccc21` (stereo unspecified), for which the growth with NCI-H23 lung was 90.6%; in the assay on NCI-H226 lung it was 105%; in the assay on NCI-H322M lung, 107%; with HOP-62 NSCLC, 112%; in the assay with NCI-H460 lung, 101%; in the assay on HOP-92 NSCLC it was 115%. In addition, the growth in the assay on NCI-H522 lung is 84.9%; in the assay on 786-0 renal it was 110%; in the assay on COLO 205 colon, 111%.
As for `Cc1ccc2c(=O)cc(C(=O)Nc3sc4c(c3C(=O)NCc3cccnc3)CCCC4)oc2c1C`, the growth with NCI-H23 lung is 101%; in the assay with NCI-H226 lung, 107%; with NCI-H322M lung it was 103%; in the assay on HOP-62 NSCLC, 104%; with NCI-H460 lung it was 109%; in the assay on NCI-H522 lung, 100%. In addition, the growth with A549/ATCC NSCLC was 98.4%; in the assay on 786-0 renal, 108%; in the assay with COLO 205 colon, 110%.
For the compound `C=C1C(=O)O[C@H]2[C@H]1CC/C(COC(=O)c1ccc(C(=O)O)s1)=C\CC[C@@]1(C)O[C@@H]21`, the growth is 57.4% with NCI-H23 lung; 41.9% in the assay with NCI-H226 lung; 68.2% with NCI-H322M lung; 75% in the assay with HOP-62 NSCLC; 30.6% in the assay on NCI-H460 lung; -79.8% (active) with NCI-H522 lung. The growth in the assay with A549/ATCC NSCLC is 80.3%; in the assay on 786-0 renal, 41.6%; in the assay on COLO 205 colon it was -0.755% (active).
`CNC(=O)c1cc(Oc2cccc3nc(NC(=O)Nc4cc(C(F)(F)F)ccc4Cl)ccc23)ccn1`: the growth in the assay with NCI-H23 lung was 80%; in the assay with NCI-H226 lung it was 99.1%; with NCI-H322M lung, 101%; in the assay on HOP-62 NSCLC, 95.2%; in the assay on NCI-H460 lung it was 101%; with HOP-92 NSCLC, 115%. Besides, the growth with NCI-H522 lung is 94%; in the assay on 786-0 renal, 68.8%; in the assay with COLO 205 colon, 67.5%.
Consider `Cc1ccc(/C=C(\C#N)n2nnc3cc(F)c(F)cc32)cc1`, for which the growth is 27.1% with NCI-H23 lung; 47.6% with NCI-H226 lung; 4.87% (active) with NCI-H322M lung; 23.1% in the assay on HOP-62 NSCLC; 22% in the assay on NCI-H460 lung; -5.1% (active) in the assay with HOP-92 NSCLC. The growth in the assay with NCI-H522 lung is 1.39% (active); with 786-0 renal, -26.8% (active); with COLO 205 colon it was -27.9% (active).
Turning to `CCCCCCCCCCCCCOC(=O)c1c(C)[nH]c(/C=C2\N=C(c3ccc[nH]3)C=C2OC)c1C`, the growth in the assay with NCI-H23 lung is 31.4%; in the assay with NCI-H226 lung, -38.1% (active); in the assay with NCI-H322M lung it was 32.7%; in the assay on HOP-62 NSCLC, 30.1%; in the assay with NCI-H460 lung it was 16.1%; in the assay with NCI-H522 lung it was 5.93% (active). Besides, the values for the growth in the assay with A549/ATCC NSCLC, in the assay with 786-0 renal and in the assay with COLO 205 colon were -4.51% (active), 22.3% and 7.58% (active), respectively.
On to `CSC1=Nc2c(c(C)c(-c3ccccc3)n2CCCC(=O)O)C2=NC(=O)C[C@H](C)N12`, for which the growth with NCI-H23 lung was 105%; with NCI-H226 lung, 110%; in the assay on NCI-H322M lung, 102%; in the assay with HOP-62 NSCLC it was 89.7%; with NCI-H460 lung, 102%; with HOP-92 NSCLC it was 94.3%. For the same compound, the growth in the assay on NCI-H522 lung is 93%; with 786-0 renal, 102%; in the assay on COLO 205 colon, 119%.
As to `O=C1/C(=C/c2ccc(F)cc2)CN(C(=O)C(Cl)Cl)C/C1=C\c1ccc(F)cc1`, the growth in the assay with NCI-H23 lung is -48.1% (active); with NCI-H226 lung it was 0.691% (active); in the assay on NCI-H322M lung, -63% (active); in the assay with NCI-H460 lung, -78% (active); in the assay on HOP-92 NSCLC, -48% (active); in the assay with NCI-H522 lung, -58.1% (active). Moreover, the growth in the assay on A549/ATCC NSCLC is -31.8% (active); in the assay with 786-0 renal it was -56.2% (active); in the assay with COLO 205 colon, -70.2% (active).
In the case of `COC(=O)C(Cc1ccccc1)NC(=O)c1ccc(NC(=O)c2[nH]c(C)c(Cl)c2Cl)c(OC(C)C)c1` (stereo unspecified), the growth is 70% with NCI-H23 lung; 88.6% in the assay with NCI-H226 lung; 102% in the assay on NCI-H322M lung; 90.3% in the assay on HOP-62 NSCLC; 6.05% (active) with NCI-H460 lung; 93.9% in the assay with NCI-H522 lung. Also, the growth in the assay with A549/ATCC NSCLC was 6.57% (active); with 786-0 renal, 39.5%; in the assay on COLO 205 colon, 102%.
`N=c1c(S(=O)(=O)c2ccccc2)cc2c(=O)n3ccccc3nc2n1CC1CCCO1` (stereo unspecified): the growth was 99.8% in the assay with NCI-H23 lung; 103% in the assay with NCI-H226 lung; 96.4% in the assay with NCI-H322M lung; 105% in the assay on NCI-H460 lung; 94.5% in the assay with HOP-92 NSCLC; 100% in the assay on NCI-H522 lung. Besides, the growth in the assay with A549/ATCC NSCLC was 111%; in the assay on 786-0 renal it was 103%; in the assay on COLO 205 colon, 113%.
As to `C=CCC(CCCC)(C(=O)OCC)C(=O)OCC`, the growth is 98.8% with NCI-H23 lung; 106% in the assay with NCI-H226 lung; 109% with NCI-H322M lung; 117% with NCI-H460 lung; 96.2% with HOP-92 NSCLC; 94% with NCI-H522 lung. For the same compound, the growth in the assay with A549/ATCC NSCLC was 103%; in the assay on 786-0 renal, 94.9%; in the assay with COLO 205 colon, 111%.
